High-throughput results deposited in PubChem by National Center for Advancing Translational Sciences (NCATS).
DT40 TDP1 CPT – DT40-hTDP1 cell growth loss with CPT; chicken DT40 Tdp1-/-;hTDP1 cells + 20 nM CPT, ATP luminescence, 48 h; Potency, µM (titrated, usually from 46.2 µM), usual class: inhibitors; actives 12% (n = 420,000); AID 686979; note: nearly all actives have a fitted effect of over 55% in size
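Chicken DT40 Tdp1-/- cells complemented with human TDP1, 400 cells/well, exposed to compounds plus 20 nM camptothecin for at least 48 h at 37 C; viability read as ATP content by CellTiter-Glo luminescence.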
HepG2 tox – counter-screen for TGF-b inhibitors: cytotoxicity in HepG2 cells. HepG2 CAGA-GFP viability, ATP luminescence, 18 h. Potency, µM (titrated, usually from 46.1 µM), hits mostly cytotoxic. actives 0.76% (n = 410,000). AID 588856
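HepG2 CAGA-GFP cells (1000/well, DMEM with 1% FBS) received compound, then TGF-beta at 500 pg/mL final, and were incubated 18 hours at 37 degrees C. Viability was read by CellTiter-Glo luminescence. Media-only wells were set as complete cell-killing and DMSO as no toxicity.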
IL-1B inflam inh – blocks inflammasome-driven IL-1 beta release. actives 4.7% (n = 360,000). activity change, % at 57.5 µM. THP-1 LPS/ATP IL-1B secretion, AlphaLISA, 16 h; hits give low values. AID 743279; in the data active = activity change below about -50%; inconclusive = mostly about -30% to -49%
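Secreted IL-1B measured by AlphaLISA bead assay after 16 h compound exposure of THP-1 cells; compounds (final up to 57.5 uM) added 1 h before LPS (250 ng/mL) and ATP (1.25 mM) stimulation; lower signal means less secretion.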
TDP1 cell noCPT – qHTS for Inhibitors of human tyrosyl-DNA phosphodiesterase 1 (TDP1): qHTS in cells in absence of CPT | DT40 Tdp1-/- hTDP1 cells, no CPT, ATP luminescence, 48 h | Potency, µM (highest dose often 46.2 µM), hits mostly inhibitors | actives 15% (n = 420,000) | AID 686978, 2013; note: nearly all actives have a fitted effect of over 55% in size
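No-CPT arm: Tdp1-/-;hTDP1 DT40 cells (400/well) plus compounds, incubated ≥48 hr at 37 °C. Readout CellTiter-Glo luminescence.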
TGFb inhibitor – blocks TGF-b signaling | HepG2 CAGA-GFP TGF-b/SMAD3 reporter, GFP fluorescence, 18 h; TGF-beta stimulated, 500 pg/mL final | Potency, µM (doses to about 46.1 µM), actives largely listed as inhibitors | actives 1.2% (n = 410,000); note: nearly all actives have a fitted effect of over 65% in size
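HEPG2 CAGA-GFP reporter cells (1000/well, DMEM with 1% FBS) received compounds, then recombinant TGF-beta at 500 pg/mL final for 18 hours at 37 degrees C. Per-cell GFP summed per well was normalised to unstimulated and stimulated DMSO controls before curve fitting.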
TDP1 inh – TDP1 (human) enzyme inhibition; Q9NUW8; recombinant TDP1, AlphaScreen DNA substrate cleavage; Potency, µM (doses to about 130 µM), hits mostly inhibitors; actives 0.28% (n = 350,000); AID 485290; note: nearly all actives have a fitted effect of over 40% in size
Target sequence (Q9NUW8 whole entry, looked up): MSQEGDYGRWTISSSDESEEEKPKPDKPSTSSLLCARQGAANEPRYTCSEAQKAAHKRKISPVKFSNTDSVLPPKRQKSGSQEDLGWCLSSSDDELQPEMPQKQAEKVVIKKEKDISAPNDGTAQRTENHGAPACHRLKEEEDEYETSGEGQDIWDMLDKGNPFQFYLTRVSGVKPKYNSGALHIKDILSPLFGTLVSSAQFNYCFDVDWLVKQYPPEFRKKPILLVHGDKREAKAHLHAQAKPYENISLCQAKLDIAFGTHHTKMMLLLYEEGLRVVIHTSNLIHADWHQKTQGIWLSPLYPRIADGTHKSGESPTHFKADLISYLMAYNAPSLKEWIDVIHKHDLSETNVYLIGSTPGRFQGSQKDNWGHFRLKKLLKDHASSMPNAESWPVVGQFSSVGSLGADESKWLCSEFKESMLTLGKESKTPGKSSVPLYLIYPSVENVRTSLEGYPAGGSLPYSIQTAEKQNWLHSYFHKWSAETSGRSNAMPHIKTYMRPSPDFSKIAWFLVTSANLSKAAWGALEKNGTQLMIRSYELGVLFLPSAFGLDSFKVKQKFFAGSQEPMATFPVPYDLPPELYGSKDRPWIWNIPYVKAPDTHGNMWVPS
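Signal: AlphaScreen proximity between streptavidin donor and anti-FITC acceptor beads on intact substrate. Reaction: Tdp1 1 nM, substrate 15 nM final, 5 min RT after 15 min compound preincubation.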
Large screens that a line does not name were inactive; ! = repeats disagree. Shown are actives, neighbours in structure and some others; about 18% of the full set was active somewhere. Unless noted, calls come from the whole dose curve; as a rule, active = well fitted curve in the direction sought with a large enough effect; inconclusive = small, poorly fitted or top-dose-only effect, or another doubt; inactive = no such curve, though single readings can be large; an effect the other way counts as inactive or inconclusive.

COc1cc2c(cc1OC)[C@H](C)N(C(=O)NCc1ccccc1)CC2	DT40 TDP1 CPT 23.1µM, TDP1 cell noCPT 7.31µM (no result: TDP1 inh)
Cc1cc(Cl)ccc1OCCCC(=O)Nc1cc(S(=O)(=O)N2CCOCC2)ccc1N1CCOCC1	DT40 TDP1 CPT inconclusive, TDP1 cell noCPT 16µM (no result: TDP1 inh)
C=CCN1C(=O)c2ccc(C(=O)NCCc3ccc(F)cc3)cc2C1=O	none (no result: TDP1 inh)
O=C(Cn1cncn1)NCc1ccc(Cl)cc1	none
CCN(CC)CCCNc1nc2cc(OC)c(OC)cc2c2nc(-c3ccccc3)nn12	DT40 TDP1 CPT 21µM, IL-1B inflam inh -88, TDP1 cell noCPT 5.2µM, TGFb inhibitor inconclusive
COc1ccc(-c2cc(C)no2)cc1S(=O)(=O)N(C)c1ccc(C)cc1	DT40 TDP1 CPT 10µM, TDP1 cell noCPT 9.2µM
CCOC(=O)c1ccc(NC(=O)c2ccc(C)c(S(=O)(=O)N3CCOCC3)c2)cc1	DT40 TDP1 CPT inconclusive, TDP1 cell noCPT 23µM
Cc1ccc(CNC(=O)c2c(-c3ccccc3F)noc2C)o1	none (no result: IL-1B inflam inh)
C/C(=N\Nc1nc2c(s1)CCCC2)c1ccccc1	DT40 TDP1 CPT 16µM, TDP1 cell noCPT 15µM, TGFb inhibitor inconclusive
COc1ccc(NS(=O)(=O)c2ccc(C)c(NC(=O)c3ccc(C)c(S(=O)(=O)N4CCOCC4)c3)c2)cc1	DT40 TDP1 CPT inconclusive, TDP1 cell noCPT 15µM
CC(C)C[C@@H](CO)N(Cc1ccccc1)S(=O)(=O)N(Cc1ccccc1)[C@@H](CO)CC(C)C	DT40 TDP1 CPT 16µM!, HepG2 tox 16µM, IL-1B inflam inh -63, TDP1 cell noCPT 18µM, TGFb inhibitor 10µM
CC(C)c1nc2ccc(C(=O)NCc3ccccc3Br)cc2o1	DT40 TDP1 CPT inconclusive, TDP1 cell noCPT 16µM, TGFb inhibitor inconclusive (no result: IL-1B inflam inh)
CCCCn1nc2cc(C(=O)NCc3ccc(C(F)(F)F)cc3C(F)(F)F)ccc2c1OCC	DT40 TDP1 CPT inconclusive, TDP1 cell noCPT inconclusive
CCN(CC)C(=O)Oc1c(Cl)cc(Cl)c2cccnc12	TDP1 cell noCPT inconclusive
COc1ccc(C(=O)NCCc2ccc(F)cc2)cc1OC	none
COc1ccc(C(=O)C(OC(=O)c2ccccc2)c2ccccc2)cc1 (stereo not drawn)	TDP1 cell noCPT inconclusive
Cc1ccc(-n2nc(C(=O)N(C)c3ccc(C)c(C)c3)c3c4ccccc4n(C)c3c2=O)cc1	DT40 TDP1 CPT 16µM, TDP1 cell noCPT 13µM (no result: IL-1B inflam inh)
Cc1ccc(-c2csc(N3CCC[C@@H]3C(=O)NCCn3c(-c4ccncc4)nc4ccccc43)n2)cc1	DT40 TDP1 CPT inconclusive, IL-1B inflam inh inconclusive, TDP1 cell noCPT 13µM (no result: TDP1 inh)
CC(C)Cn1c(SCC(=O)Nc2cccnc2Cl)nnc1-c1ccco1	IL-1B inflam inh inconclusive
CCCSC1=NC2(CCN(C(=O)NC3CCCCC3)CC2)N=C1c1ccc(C)cc1	none (no result: IL-1B inflam inh)
COc1ccc(-c2csc(N(CCCN3CCOCC3)C(=O)c3ccco3)n2)cc1	DT40 TDP1 CPT 18µM, IL-1B inflam inh inconclusive, TDP1 cell noCPT 16µM
COc1ccccc1OCCCCN1CCCCC1	none (no result: TDP1 inh)
c1ccc2sc(N3CCCCC3)nc2c1	none (no result: TDP1 inh)
OC(c1cccc(Cl)c1)c1nc(-c2csc3ccccc23)cs1 (stereo not drawn)	DT40 TDP1 CPT 15µM, TDP1 cell noCPT inconclusive, TGFb inhibitor inconclusive (no result: TDP1 inh)
O=C(Oc1c(Cl)cc(Cl)c2cccnc12)c1cccc([N+](=O)[O-])c1	DT40 TDP1 CPT 2.9µM, TDP1 cell noCPT 3.3µM, TGFb inhibitor inconclusive
COC(=O)[C@]1(C)N[C@H](CN(C)C(=O)c2ccc(C)cc2)[C@@H]2C(=O)N(C)C(=O)[C@@H]21	none
CC(C)C(=O)NS(=O)(=O)c1ccc(N)cc1	TGFb inhibitor inconclusive
O=C(NCc1ccccc1)c1ccc(CS(=O)(=O)c2ccccc2)o1	DT40 TDP1 CPT 2.6µM, TDP1 cell noCPT 16µM
O=C(COC(=O)CCNS(=O)(=O)c1ccccc1)Nc1ccc(OC(F)F)cc1	none
COc1ccccc1N1CCN(CC(=O)Nc2ccccc2C(=O)NC(C)c2ccccc2)CC1 (stereo not drawn)	DT40 TDP1 CPT 15µM, TDP1 cell noCPT 18µM
COc1ccc(N2CCN(CC(=O)Nc3ccccc3C(=O)NCc3ccccc3)CC2)cc1	DT40 TDP1 CPT 15µM, TDP1 cell noCPT 18µM
CC(C(=O)NC1C=CS(=O)(=O)C1)N1C(=O)/C(=C/c2ccc(Cl)cc2)SC1=S (stereo not drawn)	DT40 TDP1 CPT inconclusive, IL-1B inflam inh -59, TDP1 cell noCPT inconclusive
O=C(Nc1ccc(NC(=O)c2ccc(Cl)cc2Cl)cc1)c1ccc2c(c1)OCO2	none
CC(=O)Nc1cccc(-c2ccnc3c2CC(C(=O)NCCc2ccccc2)O3)c1 (stereo not drawn)	DT40 TDP1 CPT 4.6µM, TDP1 cell noCPT 2.9µM, TGFb inhibitor inconclusive (no result: TDP1 inh)
Cc1ccc(CNC(=O)CSc2nc3n[nH]c(C)c3c(=N)n2-c2ccccc2Cl)cc1	DT40 TDP1 CPT 18µM, TDP1 cell noCPT 23µM, TGFb inhibitor inconclusive (no result: IL-1B inflam inh)
CCOC(=O)[C@]12CCC=C1N(Cc1ccco1)C(=O)[C@H](CC(=O)NCc1ccc(OC)c(OC)c1)C2	none (no result: HepG2 tox, TGFb inhibitor, TDP1 inh)
